We go through seven compounds from ChEMBL document CHEMBL1961873, “Compounds: GSK PKIS; Assays: Nanosyn kinase panel” (2012).

Each structure is given as a SMILES string. Where “and” joins values, the source holds several entries; their conditions need not be identical. Equal entries are not always repeated.

The target of assay [1] is Glycogen synthase kinase-3 beta (Homo sapiens) (UniProt P49841). Particulars: at 1 µM.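 Note: reported values are mean percent inhibition of GSK3B.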
For assay [2], the target named is Homeodomain-interacting protein kinase 1 (Homo sapiens) (UniProt Q86Z02). The settings on record: at 0.1 µM.
Homeodomain-interacting protein kinase 1 (Homo sapiens), sequence (Q86Z02 whole entry, looked up): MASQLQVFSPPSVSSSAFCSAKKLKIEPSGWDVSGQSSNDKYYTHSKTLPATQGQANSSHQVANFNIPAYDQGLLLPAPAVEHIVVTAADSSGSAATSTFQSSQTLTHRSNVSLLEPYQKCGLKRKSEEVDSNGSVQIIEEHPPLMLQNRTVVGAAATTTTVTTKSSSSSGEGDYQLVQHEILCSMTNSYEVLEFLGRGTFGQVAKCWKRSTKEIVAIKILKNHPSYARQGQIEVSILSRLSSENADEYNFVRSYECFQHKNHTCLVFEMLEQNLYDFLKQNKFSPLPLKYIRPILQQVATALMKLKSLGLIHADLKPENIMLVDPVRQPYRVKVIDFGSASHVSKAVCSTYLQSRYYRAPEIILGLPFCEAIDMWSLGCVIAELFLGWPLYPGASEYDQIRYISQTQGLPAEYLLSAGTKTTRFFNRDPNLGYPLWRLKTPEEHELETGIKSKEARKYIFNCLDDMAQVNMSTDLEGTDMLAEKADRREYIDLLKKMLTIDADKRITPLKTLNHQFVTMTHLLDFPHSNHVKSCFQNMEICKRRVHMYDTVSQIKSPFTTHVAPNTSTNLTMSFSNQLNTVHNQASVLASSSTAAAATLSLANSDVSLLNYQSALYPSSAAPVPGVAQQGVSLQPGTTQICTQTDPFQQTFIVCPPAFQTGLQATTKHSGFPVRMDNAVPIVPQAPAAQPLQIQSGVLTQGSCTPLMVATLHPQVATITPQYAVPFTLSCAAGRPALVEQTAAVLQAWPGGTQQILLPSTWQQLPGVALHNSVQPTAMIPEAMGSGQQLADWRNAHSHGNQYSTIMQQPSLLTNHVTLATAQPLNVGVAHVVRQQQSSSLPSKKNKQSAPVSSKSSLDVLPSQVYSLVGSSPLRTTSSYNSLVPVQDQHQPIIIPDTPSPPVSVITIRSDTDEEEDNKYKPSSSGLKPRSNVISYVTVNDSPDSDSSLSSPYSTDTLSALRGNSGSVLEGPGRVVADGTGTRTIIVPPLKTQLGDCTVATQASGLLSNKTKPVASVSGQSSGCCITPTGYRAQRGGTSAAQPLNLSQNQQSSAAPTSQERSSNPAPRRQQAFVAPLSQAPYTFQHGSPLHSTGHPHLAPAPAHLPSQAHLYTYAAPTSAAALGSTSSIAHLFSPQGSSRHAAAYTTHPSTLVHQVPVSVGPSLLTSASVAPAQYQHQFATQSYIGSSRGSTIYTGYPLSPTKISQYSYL
Assay [3] shares this target. Particulars: at 1 µM.
The target of assay [4] is T1, Homeodomain-interacting protein kinase 4 (Homo sapiens) (UniProt Q8NE63).
T1 sequence (whole entry): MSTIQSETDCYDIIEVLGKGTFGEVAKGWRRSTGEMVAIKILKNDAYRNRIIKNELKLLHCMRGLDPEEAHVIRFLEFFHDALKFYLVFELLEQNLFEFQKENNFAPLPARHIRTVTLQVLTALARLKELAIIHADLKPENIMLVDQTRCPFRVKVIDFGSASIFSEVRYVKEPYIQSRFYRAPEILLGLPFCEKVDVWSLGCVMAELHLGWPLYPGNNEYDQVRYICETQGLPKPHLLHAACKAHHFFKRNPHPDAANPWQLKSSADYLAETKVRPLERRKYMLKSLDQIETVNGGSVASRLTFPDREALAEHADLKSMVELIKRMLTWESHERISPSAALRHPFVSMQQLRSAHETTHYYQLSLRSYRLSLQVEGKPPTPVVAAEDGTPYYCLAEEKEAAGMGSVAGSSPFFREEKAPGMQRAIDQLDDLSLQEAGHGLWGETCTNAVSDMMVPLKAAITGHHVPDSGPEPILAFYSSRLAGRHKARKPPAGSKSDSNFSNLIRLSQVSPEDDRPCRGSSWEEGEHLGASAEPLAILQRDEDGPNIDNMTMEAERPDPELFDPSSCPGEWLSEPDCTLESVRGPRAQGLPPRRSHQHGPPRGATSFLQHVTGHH
Particulars: at 0.1 µM.

The target of assay [5] is T1, Homeodomain-interacting protein kinase 4 (Homo sapiens). Particulars: at 1 µM.
Assay [6] concerns the target Mitogen-activated protein kinase 9 (Homo sapiens) (UniProt P45984). The settings on record: at 0.1 µM.
Assay [7] shares this target. Particulars: at 1 µM.
Assay [8] deals with Mitogen-activated protein kinase 1 (Homo sapiens) (UniProt P28482). The settings on record: at 0.1 µM.
Mitogen-activated protein kinase 1 (Homo sapiens), sequence (P28482 whole entry): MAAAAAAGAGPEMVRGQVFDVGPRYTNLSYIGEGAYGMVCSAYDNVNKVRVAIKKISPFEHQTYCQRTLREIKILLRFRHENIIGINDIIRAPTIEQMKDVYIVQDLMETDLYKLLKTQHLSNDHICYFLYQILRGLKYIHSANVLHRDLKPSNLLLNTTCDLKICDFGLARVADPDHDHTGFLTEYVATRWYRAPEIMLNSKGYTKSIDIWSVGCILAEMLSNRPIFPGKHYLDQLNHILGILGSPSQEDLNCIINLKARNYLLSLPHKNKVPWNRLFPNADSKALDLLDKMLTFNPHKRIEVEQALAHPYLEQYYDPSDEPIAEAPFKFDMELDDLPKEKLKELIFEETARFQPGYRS
For assay [9] the target is unchanged. The settings on record: at 1 µM.
The target of assay [10] is Mitogen-activated protein kinase 3 (Homo sapiens) (UniProt P27361). Particulars: at 0.1 µM.
Mitogen-activated protein kinase 3 (Homo sapiens), sequence (P27361 whole entry): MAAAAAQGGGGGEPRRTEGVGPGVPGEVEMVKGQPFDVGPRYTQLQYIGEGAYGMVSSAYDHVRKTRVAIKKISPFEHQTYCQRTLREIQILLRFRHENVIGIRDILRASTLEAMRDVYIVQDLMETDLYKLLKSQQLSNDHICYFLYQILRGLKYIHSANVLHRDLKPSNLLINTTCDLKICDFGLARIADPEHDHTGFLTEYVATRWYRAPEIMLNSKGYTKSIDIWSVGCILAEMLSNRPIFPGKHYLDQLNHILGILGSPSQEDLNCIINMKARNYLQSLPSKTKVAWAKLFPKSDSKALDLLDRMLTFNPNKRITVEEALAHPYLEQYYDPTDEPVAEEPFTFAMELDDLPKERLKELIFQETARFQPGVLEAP
Assay [11] has the same target. Particulars: at 1 µM.
The target in assay [12] is SRSF protein kinase 3 (Homo sapiens) (UniProt Q9UPE1). Particulars: at 0.1 µM.
SRSF protein kinase 3 (Homo sapiens), sequence (Q9UPE1 whole entry): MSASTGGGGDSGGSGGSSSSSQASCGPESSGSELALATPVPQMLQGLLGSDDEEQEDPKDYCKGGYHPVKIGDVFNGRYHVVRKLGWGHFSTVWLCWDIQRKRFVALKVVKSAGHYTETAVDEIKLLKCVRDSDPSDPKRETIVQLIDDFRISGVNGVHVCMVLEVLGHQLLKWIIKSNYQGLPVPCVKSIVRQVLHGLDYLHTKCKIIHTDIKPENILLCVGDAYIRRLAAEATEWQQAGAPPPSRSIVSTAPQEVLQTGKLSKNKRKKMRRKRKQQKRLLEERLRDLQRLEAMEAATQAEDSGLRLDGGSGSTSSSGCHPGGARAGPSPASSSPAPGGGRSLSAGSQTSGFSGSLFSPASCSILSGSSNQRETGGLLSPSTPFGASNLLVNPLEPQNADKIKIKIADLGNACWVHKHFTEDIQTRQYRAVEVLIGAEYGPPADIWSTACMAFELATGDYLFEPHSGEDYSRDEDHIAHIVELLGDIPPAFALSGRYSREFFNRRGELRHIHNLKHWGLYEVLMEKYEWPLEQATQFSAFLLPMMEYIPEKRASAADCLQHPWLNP
The target is the same in assay [13]. Particulars: at 1 µM.
Assay [14] deals with Mitogen-activated protein kinase 14 (Homo sapiens) (UniProt Q16539). The settings on record: at 0.1 µM.
Mitogen-activated protein kinase 14 (Homo sapiens), sequence (Q16539 whole entry): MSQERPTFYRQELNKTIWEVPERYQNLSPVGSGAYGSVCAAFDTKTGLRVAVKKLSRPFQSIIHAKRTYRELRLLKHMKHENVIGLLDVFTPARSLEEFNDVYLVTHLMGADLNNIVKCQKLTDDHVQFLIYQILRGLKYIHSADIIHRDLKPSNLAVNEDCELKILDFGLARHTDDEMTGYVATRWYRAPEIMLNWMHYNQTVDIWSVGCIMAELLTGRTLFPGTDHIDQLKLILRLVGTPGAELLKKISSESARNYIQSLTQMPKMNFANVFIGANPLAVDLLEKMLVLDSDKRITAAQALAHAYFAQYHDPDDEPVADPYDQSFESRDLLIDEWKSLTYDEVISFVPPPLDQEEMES
Assay [15] shares this target. The settings on record: at 1 µM.
In assay [16] the target is Mitogen-activated protein kinase 11 (Homo sapiens) (UniProt Q15759). Particulars: at 0.1 µM.
Mitogen-activated protein kinase 11 (Homo sapiens), sequence (Q15759 whole entry): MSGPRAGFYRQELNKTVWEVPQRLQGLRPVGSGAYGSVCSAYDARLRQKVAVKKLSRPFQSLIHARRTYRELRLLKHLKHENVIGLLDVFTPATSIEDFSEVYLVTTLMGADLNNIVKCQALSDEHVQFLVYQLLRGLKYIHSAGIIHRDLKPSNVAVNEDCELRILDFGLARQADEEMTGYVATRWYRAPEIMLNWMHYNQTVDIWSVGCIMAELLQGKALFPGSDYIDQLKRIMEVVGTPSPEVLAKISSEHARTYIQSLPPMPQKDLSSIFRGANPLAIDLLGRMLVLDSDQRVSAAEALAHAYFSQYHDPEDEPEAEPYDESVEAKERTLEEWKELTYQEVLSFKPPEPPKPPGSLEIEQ
Assay [17] shares this target. The settings on record: at 1 µM.
The target in assay [18] is T2, Mitogen-activated protein kinase 13 (Homo sapiens) (UniProt O15264).
T2 sequence (whole entry): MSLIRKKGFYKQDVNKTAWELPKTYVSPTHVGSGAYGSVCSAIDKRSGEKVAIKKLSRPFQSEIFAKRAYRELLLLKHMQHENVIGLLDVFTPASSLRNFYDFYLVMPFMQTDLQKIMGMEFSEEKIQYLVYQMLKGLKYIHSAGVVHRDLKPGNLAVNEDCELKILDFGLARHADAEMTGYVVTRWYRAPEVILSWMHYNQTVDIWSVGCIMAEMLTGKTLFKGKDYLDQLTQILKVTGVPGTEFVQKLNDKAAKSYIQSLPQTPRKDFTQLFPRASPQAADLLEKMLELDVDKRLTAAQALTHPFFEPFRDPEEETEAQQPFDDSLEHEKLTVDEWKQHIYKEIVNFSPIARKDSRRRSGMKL
Particulars: at 0.1 µM.

For assay [19], the target named is T2, Mitogen-activated protein kinase 13 (Homo sapiens). The settings on record: at 1 µM.
Assay [20] addresses T3, Mitogen-activated protein kinase 12 (Homo sapiens) (UniProt P53778).
T3 sequence (whole entry): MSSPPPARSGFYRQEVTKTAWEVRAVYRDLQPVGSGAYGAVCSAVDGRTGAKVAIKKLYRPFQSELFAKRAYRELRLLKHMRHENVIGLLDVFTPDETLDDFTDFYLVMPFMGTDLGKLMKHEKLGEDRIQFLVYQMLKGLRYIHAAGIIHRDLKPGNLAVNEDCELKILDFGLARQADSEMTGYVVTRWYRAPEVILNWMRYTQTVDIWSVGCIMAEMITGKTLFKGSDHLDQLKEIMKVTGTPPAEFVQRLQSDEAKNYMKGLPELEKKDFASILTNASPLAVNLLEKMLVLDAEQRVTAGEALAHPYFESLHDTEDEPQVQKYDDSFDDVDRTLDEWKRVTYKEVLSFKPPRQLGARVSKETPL
Particulars: at 0.1 µM.

Mitogen-activated protein kinase 9 (Homo sapiens), sequence (P45984 whole entry, looked up): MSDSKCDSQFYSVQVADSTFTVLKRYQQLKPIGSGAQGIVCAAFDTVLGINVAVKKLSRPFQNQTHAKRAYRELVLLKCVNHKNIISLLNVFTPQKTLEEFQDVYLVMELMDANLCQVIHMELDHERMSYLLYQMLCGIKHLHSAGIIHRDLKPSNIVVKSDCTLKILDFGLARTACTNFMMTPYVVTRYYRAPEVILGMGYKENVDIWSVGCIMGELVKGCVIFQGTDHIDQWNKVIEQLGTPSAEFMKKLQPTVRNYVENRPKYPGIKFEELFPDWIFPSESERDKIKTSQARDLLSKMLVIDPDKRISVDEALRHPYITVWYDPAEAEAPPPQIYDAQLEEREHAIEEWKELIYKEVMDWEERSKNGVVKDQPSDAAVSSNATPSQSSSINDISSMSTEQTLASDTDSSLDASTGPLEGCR
Glycogen synthase kinase-3 beta (Homo sapiens), sequence (P49841 whole entry, looked up): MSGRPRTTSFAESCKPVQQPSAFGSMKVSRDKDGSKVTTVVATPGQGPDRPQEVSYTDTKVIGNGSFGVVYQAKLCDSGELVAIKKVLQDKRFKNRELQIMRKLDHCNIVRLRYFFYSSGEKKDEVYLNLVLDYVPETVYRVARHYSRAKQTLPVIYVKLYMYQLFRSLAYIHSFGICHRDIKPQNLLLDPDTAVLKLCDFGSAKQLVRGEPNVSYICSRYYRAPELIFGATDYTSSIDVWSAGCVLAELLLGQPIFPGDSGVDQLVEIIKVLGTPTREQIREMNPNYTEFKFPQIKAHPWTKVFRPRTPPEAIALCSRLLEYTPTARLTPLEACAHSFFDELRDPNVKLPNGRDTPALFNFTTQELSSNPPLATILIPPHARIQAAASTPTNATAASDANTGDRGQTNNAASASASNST

`CN1CCC(n2cnc(-c3ccc(F)cc3)c2-c2ccnc(NCCO)n2)CC1`: the inhibition (as a rule, the drop in the measured response relative to a control, in per cent) in [1] came out at 7.21%; in assay [2], 3.91%; in assay [3], 7.67%; in assay [4], 2.19%; in assay [5] it was 4.16%; in assay [6] it was 8.58%. Besides, the inhibition in assay [7] is 37.3%; in [8], 2.94%; in assay [9], 6.12%; in assay [10], 3.9%; in [11], 6.51%; in assay [12], -0.9%. The inhibition in [13] is 1.7%; in assay [14], 66.3%; in assay [15], 86.3%; in [16] it was 12.9%; in assay [17], 52.5%; in assay [18], 2.89%. Also, the results for the inhibition in assay [19] and in assay [20] were 4.31% and 3.94%, respectively.

Consider `CS(=O)(=O)CCNCc1ccc(-c2ccc3ncnc(Nc4ccc(OCc5cccc(C(F)(F)F)c5)cc4)c3c2)o1`, for which the inhibition was 3.05% in assay [1]; -0.56% in assay [2]; 2.78% in [3]; 0.9% in assay [4]; 7.06% in assay [5]; 3.75% in assay [6]. Also, the inhibition in assay [7] is 7.64%; in assay [8], 5.63%; in [9], 5.84%; in assay [10] it was 4.22%; in assay [11] it was 5%; in assay [12], -2.18%. Besides, the inhibition was -0.47% in assay [13]; 11.9% in assay [14]; 13.9% in assay [15]; 1.8% in [16]; 5.06% in assay [17]; 5.4% in [18]. Also, the inhibition came to 5.66% in assay [19] and 3.43% in assay [20].

In the case of `N#Cc1ccc2c(-c3ccnc(NC4CC4)n3)c(-c3ccc(F)cc3)nn2c1`, the inhibition in assay [1] is 45.1%; in [2], -2.11%; in assay [3], 0.75%; in assay [4], -0.93%; in [5] it was -1.01%; in [6], 17.2%. The inhibition is 71.1% in assay [7]; 1.33% in assay [8]; 4.26% in [9]; 0.07% in assay [10]; 1.27% in assay [11]; -2.45% in assay [12]. The inhibition in assay [13] is -1.38%; in assay [14] it was 75.4%; in [15], 84.2%; in assay [16] it was 44.5%; in assay [17], 74.8%; in assay [18], 1.17%. Moreover, the inhibition in assay [19] is 0.18%; in assay [20] it was 1%.

For `Nc1nonc1-c1nc2cnccc2n1C1CC1`, the inhibition in assay [1] is 68.1% and 62.1%; in [2], 0.55% and 0.39%; in assay [3] it was 17.3% and 12.3%; in assay [4], 3.8% and -0.76%; in [5], 11.1% and 7.82%; in assay [6], 3.59% and 0.44%. Moreover, the inhibition in assay [7] was 6.52% and 2.72%; in [8], 3.14% and 2.36%; in assay [9] it was 7.51% and 3.94%; in assay [10] it was 4.9% and 2.96%; in assay [11], 4.99% and 3.59%; in [12] it was -0.3% and -0.76%. In addition, the inhibition is -1.03% and 0.65% in assay [13]; 9.91% and 3.52% in assay [14]; 9.15% and 7.62% in assay [15]; 3.95% and 1.62% in [16]; 6.89% and 0.76% in assay [17]; 3.43% and 4.51% in assay [18]. Besides, the inhibition in assay [19] is 6.86% and 5.08%; in assay [20], 3.64% and 2.61%.

As for `Cc1cc(O)cc(C)c1/C=C/c1cncc(C(N)=O)c1`, the inhibition came out at 1.95% in assay [1]; 0.55% in [2]; 3.38% in assay [3]; 0.22% in assay [4]; 1.54% in [5]; 1.69% in assay [6]. Further, the inhibition in assay [7] turned out to be 2.53%; in assay [8], 1.25%; in assay [9], 2.53%; in assay [10], 0.31%; in assay [11], 2.77%; in [12], 1.7%. The inhibition in [13] was determined as 1.04%; in [14], 4.9%; in assay [15], 6.5%; in [16] it was 0.52%; in [17] it was 0.8%; in assay [18] it was 2.3%. The inhibition is 1.36% in [19] and 1.1% in assay [20].

As to `COc1ccc(-c2nn3ncccc3c2-c2ccnc(Nc3ccc(F)c(F)c3)n2)cc1`, the inhibition in assay [1] is 5%; in assay [2], 3.8%; in assay [3] it was 4.38%; in assay [4] it was 1.49%; in [5] it was 1.58%; in assay [6], 7.25%. Moreover, the inhibition in assay [7] is 23.9%; in assay [8] it was 4.91%; in assay [9], 5.09%; in [10], 3.11%; in [11], 6.78%; in assay [12], -0.12%. Moreover, the inhibition came out at 3.15% in assay [13]; 33% in [14]; 81% in assay [15]; 11.9% in assay [16]; 50.9% in assay [17]; 0.5% in [18]. Moreover, the inhibition stood at 3.31% in assay [19] and 4.66% in [20].

Consider `CCn1c(-c2nonc2N)nc2cncc(C(=O)NCCNC)c21`, for which the inhibition in assay [1] is 42.3%; in assay [2], 0.25%; in [3], 10.2%; in assay [4] it was -0.44%; in assay [5], 3.11%; in assay [6], 4.59%. Further, the inhibition in assay [7] was 4.73%; in assay [8], 6.91%; in [9], 6.64%; in assay [10] it was 6.22%; in [11], 5.7%; in assay [12], -3.21%. Moreover, the inhibition was -0.69% in [13]; 7.83% in assay [14]; 6.55% in [15]; 4.08% in assay [16]; 3.55% in [17]; 5.75% in assay [18]. Also, the results for the inhibition in assay [19] and in assay [20] were 5.07% and 3.86%, respectively.
